Among the data in PubChem BioAssay AID1259336 (Sattelle Laboratory, UCL Respiratory, Division of Medicine, …, 2017) are log2 fold change growth values, retold here.

Unmarked numbers belong to inactive results. Activity calls are given as the source filed them. Cut-off read from the data, not from the text of the source: active = log2 fold change growth below about -1.8; inactive = the rest.

A short description of the assay: anthelmintic activity against nematode growth – whole organism, log2 fold change (AID 1259336).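 Note: growth scored by imaging after five days at 20 °C.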 As to conditions: C. elegans growth, anthelmintic screen; stronger effect = lower value.
As for `Clc1ccc(-n2cc(COc3ccnc4ccccc34)nn2)cc1`, the log2 fold change growth is -5.7 (active).

With `Cc1cc(C)c2cc(C(=O)NC3CCCCCCC3)[nH]c2c1`, the log2 fold change growth is -0.0221.

`CCn1cnc2c(Nc3cc(F)cc(F)c3)nc(C#N)nc21`: the log2 fold change growth was -0.053. `Nc1ncnc2c1ncn2[C@@H]1O[C@H](COS(=O)(=O)NC(=O)c2ccccc2O)[C@@H](O)[C@H]1O`: the log2 fold change growth is 0.353. Under `Cc1cc(C)nc(-n2nc(C)cc2Nc2ccccc2)n1` stands 0.0497. Turning to `COc1ccc(-c2onc(C(F)(F)F)c2-c2ccc(Cl)cc2)c(O)c1`, the log2 fold change growth is 0.102.

For the compound `Cc1nc2ccccn2c1C(=O)NCc1ccc(Cl)cc1`, the log2 fold change growth was 0.244. Regarding `Cc1[nH]n2c(=O)c3c(nc2c1-c1ccc(Cl)cc1)CCCC3`, the log2 fold change growth is -0.182.

Regarding `O=C(Nc1ccccc1)c1ccc(-c2cc3ccncc3cc2OC2CCNCC2)s1`, the log2 fold change growth is -0.0844. For the compound `COc1cc(OC)cc(C(=O)NC[C@H]2Cc3cc(Cl)cc(-c4ccncc4)c3O2)c1`, the log2 fold change growth is -1.17.

On to `Clc1cccc([C@H](c2ccc(CN3CCNCC3)cc2)n2ccnc2)c1`, for which the log2 fold change growth is -0.356. Under `COC(=O)c1cccc2oc(-c3cccc(OC)c3NC(=O)c3cc(-c4ccccc4)on3)nc12` stands -0.13; under `CC(C)(CN)c1nc(-c2ccc(Cl)c(O)c2)c(-c2ccnc(N)n2)[nH]1`, -0.414; under `COc1cccc(-c2cc3c(Nc4cccnc4)nccc3[nH]2)c1`, 0.319. The figure for `Cc1ccc(-c2nc(CN(Cc3ccccn3)C(C)C)cs2)o1` is 0.617. Under `Cc1cc(Cl)c(S(=O)(=O)N2CCCC2)cc1OCC(=O)NC1CCCCC1` stands -0.00734; under `Cc1ccc(Oc2ccc(NC(=O)CNc3ccccc3N3CCCC3=O)cc2)cc1`, 0.0475.

On to `CC1(C)Cc2c(c(N3CCOCC3)nc3snc(Br)c23)CO1`, for which the log2 fold change growth was 0.562. The figure for `CC1=Nc2ccc(Cl)cc2[C@H](c2ccccc2)N1CCNC(=O)CN(C)C` is 0.44; for `CNc1snc(C)c1C(=O)NCCOc1ccc(OC)cc1` it is -0.0598.

`c1ccc(Oc2ccc(-c3cc(N4CCNCC4)n[nH]3)cc2)cc1`: the log2 fold change growth was 0.489.

As for `Cc1cc2nc(NC(=O)C(C)(C)C)nc(Cl)c2n1Cc1ccc(Cl)cc1`, the log2 fold change growth was 0.316. Under `CC(C)N=c1cc2n(-c3ccc(Cl)cc3)c3ccccc3nc-2cc1Nc1ccc(Cl)cc1` stands 0.0581; under `CC[C@H](Sc1nc2ccccc2o1)C(=O)Nc1nnc(C)s1`, 0.272. The figure for `NCCN(C(=O)c1ccc(Cl)cc1Cl)c1ccc(OCc2ccc(Cl)cc2)cc1` is -0.0401; for `O=C(NCCc1ccccc1)c1cc(-c2cccnc2)cnc1NCC1CC1` it is -0.19. The figure for `COc1ccc2nc(C)cc(OCC(=O)Nc3ccccc3OC)c2c1` is 0.165. For `CCOC(=O)c1noc(N)c1-c1ccccc1`, the log2 fold change growth was 0.292.

As for `c1ccc(-c2nc(NC3CCCCC3)cc(C3CC3)n2)nc1`, the log2 fold change growth is -0.0356. Take `CCOC(=O)c1cc(-c2csc(Nc3c(C)cc(C)cc3C)n2)on1`: the log2 fold change growth is -0.726. Consider `O=C(NC1CC1)c1ccc(N2CCC(Cc3ccccc3)CC2)nc1`, for which the log2 fold change growth is 0.0189. Under `O=C(Nc1ccc2c(c1)B(O)OC2)c1ccccc1C(F)(F)F` stands -8.94 (active). The figure for `CC(C)NCC(=O)Nc1cccc(C(=O)Nc2cccc(C(F)(F)F)c2)c1` is 0.0022. The figure for `CC1=Nc2ccc(Cl)cc2[C@@](O)(c2ccc(C)cc2)N1CCN1CCCCC1` is 0.034; for `CC(C)[C@H](Oc1cccc2ccccc12)C(=O)O` it is 0.534.

Consider `Cc1ccc2[nH]c3c(NCCN(C)C)ncnc3c2c1`, for which the log2 fold change growth was 0.351. The figure for `Cc1nc(-c2ccccn2)nc(N(C)CCc2ccccc2)c1Cl` is -0.0752.

For the compound `O=C(c1n[nH]c2c1CCCC2)N1CCN(Cc2ccc3c(c2)OCO3)CC1`, the log2 fold change growth is 0.387. Under `CC[C@H](C)NC(=O)c1ccc(NC(=O)C2(c3ccccc3)CCCC2)cc1` stands 0.546.
